Assay outcomes from PubChem.
PGC1a acetyl inh – lowers PGC1a acetylation signal in U2OS cells | inhibition, % at 15.6 µM | 350,000 tested, 0.17% active | AlphaScreen anti-acetyl-lysine; with virally co-expressed GCN5 acetyltransferase;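 active = every replicate shows inhibition of at least 40%; inconclusive = mean inhibition at least 40% but some replicate below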;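 note: 0% = neutral control wells and 100% = positive control wells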
Env fusion inh – HIV envelope-mediated fusion inhibition; 360,000 tested, 1.1% active; AID 651610; inhibition, % at 12.3 µM; HeLa-JRFL Env/CEM21 cell fusion, luciferase;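 active = mean replicate inhibition score of at least 50 and every replicate individually at or above 50; inconclusive = only one of the two criteria met; inactive = mean below 50 and not all replicates reaching 50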;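 note: 0% = plate neutral controls and 100% = maraviroc near 300 nM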
AF4-AF9 inh – MLL-AF4/AF9 protein interaction inhibition. AlphaScreen, biotin-AF4 peptide binding to FLAG-AF9. AID 651704. inhibition, % at 10 µM. 350,000 tested, 0.47% active. P42568;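 active = every replicate reaching a set inhibition limit, whatever the replicate mean, cut at about 25% in these data; inconclusive = mean inhibition reaches that limit but some replicates miss it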;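 note: 0% = plate neutral control median and 100% = total signal loss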
Target sequence (P42568 whole entry, looked up): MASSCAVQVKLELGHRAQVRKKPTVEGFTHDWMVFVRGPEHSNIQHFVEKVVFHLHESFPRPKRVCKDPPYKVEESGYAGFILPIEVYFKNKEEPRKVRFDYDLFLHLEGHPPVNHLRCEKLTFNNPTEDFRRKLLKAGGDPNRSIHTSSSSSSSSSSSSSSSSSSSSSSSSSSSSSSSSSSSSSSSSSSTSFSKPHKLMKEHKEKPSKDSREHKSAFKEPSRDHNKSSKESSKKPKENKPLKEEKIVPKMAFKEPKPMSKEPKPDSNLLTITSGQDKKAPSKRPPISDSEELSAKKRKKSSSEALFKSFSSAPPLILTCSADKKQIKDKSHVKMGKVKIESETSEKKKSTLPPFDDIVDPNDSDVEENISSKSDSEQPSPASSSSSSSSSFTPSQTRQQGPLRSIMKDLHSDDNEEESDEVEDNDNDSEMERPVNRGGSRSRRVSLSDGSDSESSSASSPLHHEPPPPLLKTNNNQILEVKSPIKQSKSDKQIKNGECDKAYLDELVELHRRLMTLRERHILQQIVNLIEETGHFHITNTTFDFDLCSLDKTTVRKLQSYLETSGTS
GSIS activator – GLuc luminescence reporter in INS-1E cells, primary screen for activators of glucose-dependent secretion of insulin; 370,000 tested, 0.61% active; INS-1E GLuc reporter insulin secretion, 2-3 h; activation, % at 16.6 µM;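 active = lowest replicate activation of at least 40%, so every replicate reaches that level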;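 note: 0% = median of neutral control wells and 100% = median of IBMX positive control wells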
NSD2 HMT inh – inhibitors of human histone methyltransferase NSD2. O96028. NSD2 peptide methylation, AlphaScreen, 120 min. inhibition, % at 12.5 µM. 310,000 tested, 0.54% active. AID 743445; in the data active = inhibition above about 50%
Alpha interfer – interferes with the AlphaScreen assay signal; 530 tested, 45% active; AID 720494; AlphaScreen interference counter-screen, signal luminescence; AC50, µM (titrated, usually from 12 µM), without a hit: top-dose activity change, negative = inhibition; shares compounds with AF4-AF9 inh; cut-off not given, nearly all actives have AC50 up to about 14 µM
Starred values were filed as active, the others as inactive; ? = inconclusive; . = not tested or not shown; ! = repeats disagree; [ ] = remark or other dose. In the library only some 2.1% were active in any assay of this set; here they are far more common.

SMILES	PGC1a acetyl inh	Env fusion inh	AF4-AF9 inh	GSIS activator	NSD2 HMT inh	Alpha interfer
CC(=O)N1CCN(c2ccccc2NC(=O)COc2ccc(Cl)cc2Cl)CC1	-7	.	.	.	0	.
Cc1ccc(S(=O)(=O)N2CCC(C(=O)Nc3nnc(-c4ccc(F)cc4)s3)CC2)cc1	.	-24	.	29	-1	.
CCOc1cc(/C=N/N=C(N)N)ccc1OCc1ccc(Cl)cc1	56*	-2	27*	.	39	-27%
CC(C)Nc1ccc(Nc2ccnc3cc4ccccc4cc23)cc1	1	-83	84*	-61	.	3µM*
COc1ccc2c(c1OC)C(=O)N1c3ccccc3N=C(c3ccc([N+](=O)[O-])cc3)CC21 (centres undefined)	.	-37	1	4	0	.
COc1cc(O)c(C(CCN2CCCCC2)c2ccc(N(C)C)cc2)c(OC)c1 (centres undefined)	.	57*	33*	11	.	12µM*
NS(=O)(=O)c1ccc(CNc2ncnc3sccc23)cc1	2	-8	0	0	-3	.
Oc1cc(Nc2ccccc2)cc2cccnc12	8	21	-2	-4	.	.
CCc1nc2nc(C)cc(C)n2c1Nc1ccc(OC)cc1	.	8	0	-6	.	.
COc1ccc(/C=N/N2CCN(c3ccccc3OC)CC2)cc1Br	-6	-27	27*	1	4	-20%
O=C(NN1C(=O)/C(=C/c2ccc(O)c(O)c2)SC1=S)c1ccccc1	.	-5	?	-54	.	-24%
C=C1SC(=Nc2ccccc2Cl)N(C(=O)c2sc3ccccc3c2Cl)C1(C)C	.	11	3	13	-2	.
C[C@H]1CN([C@@H](C)CO)C(=O)Cc2cc(NC(=O)Nc3ccccc3)ccc2O[C@@H]1CN(C)S(=O)(=O)c1ccccc1	-1	-2[16.7 µM]	-9	-2	.	.
Cc1cc(C)nc(N2CCCC(C(=O)NCCc3ccccc3F)C2)n1 (centres undefined)	-10	.	0	-8	-1	.
COc1cc(OC)c2c(-c3ccccc3)cc(=O)oc2c1C(CCN1CCCC(C)C1)c1ccc(N(C)C)cc1 (centres undefined)	-10	-45	67*	.	.	3µM*
CN(C)c1ccc(Nc2nc(N)c3ccccc3n2)cc1	.	10	60*	19	.	12µM*
COc1ccc(C(CCNCc2ccc(N(C)C)cc2)C(C)C)cc1 (centres undefined)	.	65*	41*	.	14	11µM*
Cc1csc(=O)n1CCC(=O)OCc1nnc(-c2ccccc2)o1	.	-18	10	19	-2	.
C=CCNc1nc(Nc2ccccc2F)nc(OCC)n1	-4	-12	-1	19	-3	.
COC(=O)C1=C(C)NC(C)=C(C(=O)OCC(C)C)C1c1ccccc1[N+](=O)[O-] (centres undefined)	12	20	38*	-5	.	11µM*
O=C(O)c1[nH]c2ccccc2c1C(c1ccccc1)c1c(C(=O)O)[nH]c2ccccc12	-5	-2	-3	14	7	.
Oc1ccc(O)c(C=NNC(=S)NC2CC3CC2C2C=CCC32)c1 (centres undefined)	-6	5	35*	-11	6	12µM*
Nc1ccc2[nH]ncc2c1	16	.	45*	20	.	-17%
COc1cc(C2N(c3ccccc3)CCN2c2ccccc2)cc(OC)c1OC	.	-44	.	.	.	.
C[C@@H]1CN([C@@H](C)CO)C(=O)c2cccc(NC(=O)C3CCCCC3)c2O[C@H]1CN(C)CC1CC1	-1	50[16.7 µM]	-2	-6	.	.
SMILES	PGC1a acetyl inh	Env fusion inh	AF4-AF9 inh	GSIS activator	NSD2 HMT inh	Alpha interfer
COc1ccc(CN(C)CC(O)COc2ccc(-c3ccccc3)cc2)cc1OC (centres undefined)	.	1	17	-31	14	.
Oc1cc(NCCN2CCOCC2)cc2cccnc12	27	11	27*	-9	.	12µM*
CCN(C[C@H]1N[C@@](C)(C(=O)OC)[C@H]2C(=O)N(C)C(=O)[C@@H]12)S(=O)(=O)c1ccc(C)cc1	.	-32	-1	16	.	.
Cc1cccc(NC(=S)N2CCN(C(=O)C3CCCO3)CC2)c1 (centres undefined)	.	2	5	-17	-1	.
CCCC#Cc1ccc2c(c1)O[C@H](CN(C)S(=O)(=O)c1cccc(OC)c1)[C@H](C)CN([C@@H](C)CO)S2(=O)=O	-2	-2[16.7 µM]	.	-2	.	.
CCN(CC)c1ccc(N=C2C(=O)Nc3ccccc32)cc1	4	1	57*	-20	16	12µM*
O=[N+]([O-])c1ccc2c(c1)C(N1CCOCC1)/C(=C/COc1ccc3ccccc3c1Br)O2 (centres undefined)	-34	.	.	.	1	.
CN(C)c1ccc(N=C/C=C2/N(C)c3ccccc3C2(C)C)cc1	29	-120	48*	-5	32	11µM*
CN(C)c1ccc(C=c2c3ccccc3n3c2cc(-c2ccccc2)[n+]3C)cc1	.	-36	43*	.	4	4.4µM*
O=C(C[C@@H]1C=C[C@H](NC(=O)CC2CC2)[C@H](CO)O1)NCc1ccc(Cl)cc1	-3	-4[16.7 µM]	-9	-2	.	.
O=C1c2ccccc2NC(c2cccc([N+](=O)[O-])c2)N1O (centres undefined)	13	7	28*	0	0	11µM*
O=C(CSc1ncc(-c2ccc(F)cc2)n1Cc1ccco1)Nc1ccc2c(c1)OCO2	-13	.	.	-13	23	.
CC(C)N1C(=O)/C(=C\c2nc3ccccc3c(=O)[nH]2)c2ccccc21	.	-13	26*	.	.	-22%
CCOc1ccc(NCc2cccn2-c2nnc(N3CCC(C(=O)NCCCN4CCCCC4C)CC3)s2)cc1 (centres undefined)	13	-7	47*	0	47	14µM*
CN(C)CCNc1ncnc2c1sc1nc(-c3ccccc3)c3c(c12)CCCC3	18	2	?	193*	.	-14%
CC(C)C1CC(CCNCc2ccc(N(C)C)cc2)(c2ccccc2)CCO1 (centres undefined)	.	.	39*	-5	17	8.6µM*
O=C1CC(C(=O)N(c2ccccc2)C(C(=O)NC2CCCC2)c2ccncc2)CS1 (centres undefined)	5	10	-1	10	-1	.
COc1ccc(OC)c(-c2cc(C(=O)NC3CCCC3)c3ccccc3n2)c1	.	-13	2	17	-4	.
Cc1nc(CC(C)C)cc(C(=O)N2CCCC(Nc3ccc(C)c(C)c3)C2)n1 (centres undefined)	.	.	1	13	38	.
c1ccc2c(c1)nc(Nc1ccc(N3CCCCC3)cc1)c1nncn12	5	7	36*	-5	3	-16%
O=C(NC1CCCCC1)C(c1cccs1)N(CCCN1CCOCC1)C(=O)c1ccc(-c2ccccc2)[nH]1 (centres undefined)	-11	-16	31*	-24	6	-17%
COc1ccc(NS(=O)(=O)c2ccc(C)c(C(=O)N3CCN(Cc4cc(OC)ccc4OC)CC3)c2)cc1	1	-5	35*	-28	6	-16%
CO[C@H]1CN(C)C(=O)c2ccc(NC(=O)Nc3ccccc3)cc2OC[C@H](C)N(C(=O)CC2CC2)C[C@@H]1C	-5	.	1	-7	.	.
Oc1c(C(c2ccccc2Cl)N2CCCC2)ccc2cccnc12 (centres undefined)	9	24	91*	1	11	2.1µM*
